Measurements published in PubChem BioAssay (NCI).
About 83,000 compounds went through this panel and 20% of them were active in at least one assay; those are over-represented in the sample as a whole.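 Activity criterion: percent growth below 10, measured after cells in 96-well plates were exposed to a single compound concentration for 48 hours.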 A number with no mark means an inactive call. Calls of active or inactive are those of the source.

Key:
Assay in all cases: NCI-60 one-dose screen, 48 h (100 = growth as untreated, 0 = no growth, -100 = all killed)
Conditions in all cases: 10 µM unless noted
[1] = test system: SK-MEL-2 melanoma
[2] = test system: EKVX NSCLC
[3] = test system: SN12C renal
[4] = test system: UO-31 renal
[5] = test system: TK-10 renal
[6] = test system: ACHN renal
[7] = test system: CAKI-1 renal
[8] = test system: CCRF-CEM leukemia
[9] = test system: MOLT-4 leukemia
[10] = test system: A498 renal

| Compound | growth [1] | growth [2] | growth [3] | growth [4] | growth [5] | growth [6] | growth [7] | growth [8] | growth [9] | growth [10] |
| --- | --- | --- | --- | --- | --- | --- | --- | --- | --- | --- |
| CCCCCSB(SCCCCC)c1ccccc1 | 102% | 106% | 106% | 81.3% | 101% | 105% | 96% | 97.4% | 96.4% | – |
| CN1CCN(CCOc2ccc(-c3cnc4c(-c5ccc(C(F)(F)F)cc5)cnn4c3)cc2)CC1 | 63.3% | 60.1% | 53.7% | 38.1% | 67.4% | 58.8% | 31% | -13.7% (active) | -51.3% (active) | – |
| N#C/C(=C\c1ccc(Br)cc1)c1cc2ccccc2[nH]1 | 114% | 91% | 97.6% | 86.8% | 119% | 102% | 92.7% | -42.4% (active) | 84.5% | – |
| COc1cc(C(=O)C(=O)c2cc(OC)c(O)c(OC)c2)cc(OC)c1O | 115% | 104% | 91.3% | 98.6% | 95.8% | 98% | 105% | 88.3% | 108% | – |
| COc1cccc(OC)c1Oc1c(-c2nc3ccccc3s2)c(C)nn1-c1ccccc1 | 90.6% | 71.9% | 82.6% | 49.5% | 94.7% | 72.8% | 44.9% | 62.9% | 51.2% | – |
| O=C1/C(=C/c2ccc(C(F)(F)F)cc2)COc2ccc(O)cc21 | 99.7% | 96.3% | 69.3% | 44.8% | 99.2% | 91.3% | 71.9% | 3.29% (active) | 4.15% (active) | – |
| CCN1C(=O)N(CC)C2C1NN=c1s/c(=C\c3cc4ccccc4[nH]3)c(=O)n12 (stereo not given) | 23.1% | 54.5% | 11.2% | 18.7% | 59.6% | 11.7% | 7.63% (active) | -8.2% (active) | 11.1% | – |
| O=C(CSc1nnc2sc(Nc3cccc(Cl)c3)nn12)c1ccc(F)cc1 | 102% | 94.8% | 98.9% | 78.8% | 114% | 96% | 71.3% | 91.1% | 71.3% | – |
| C=C(CN1CC=CCC1)[C@@H]1CC[C@]2(CO)CC[C@]3(C)[C@H](CC[C@@H]4[C@@]5(C)CC[C@H](O)C(C)(C)[C@@H]5CC[C@]43C)[C@@H]12 | 110% | 104% | 98.1% | 93.7% | 123% | 114% | 106% | 91.3% | 86.5% | 112% |
| O=C1NC(=Nc2ccc(O)cc2)S/C1=C\c1cccs1 | 97.9% | 38.8% | 46.1% | 52.5% | 69.3% | 30.3% | 40.9% | 11.9% | 23.1% | – |
| Cc1ccc2nc(Cl)c(Cn3nnnc3SCc3ccccc3)cc2c1 | 96.6% | 80.7% | 92.8% | 69.6% | 97.9% | 91.8% | 72.1% | 93.9% | 97.8% | – |
| Cn1cc(C(=O)c2nc(-c3c[nH]c4ccc(Br)cc34)no2)c2cc(Br)ccc21 | 109% | 60.5% | 80.1% | 67% | 99.9% | 80.9% | 67.4% | 45.6% | 85% | – |
| CC(C)CCSc1nc(Nc2ccccc2)c(C#N)c(-c2ccccc2)n1 | 81.4% | 14.7% | 27.1% | 12.9% | 24.7% | -21.2% (active) | 26.8% | 54.9% | 80.7% | – |
| N#Cc1c(-c2ccccc2)c(C#N)c2c(C#N)c(N)nn2c1N | 9.95% (active) | 47.3% | 51.7% | 52.1% | 67% | 60.9% | 47% | 13.3% | 11.7% | – |
| CC1(C)O[C@H]2OC3CCC(=O)CC3(O)[C@H]2O1 (stereo not given in full) | 102% | 112% | 103% | 79.5% | 97.7% | 110% | 101% | 106% | 112% | – |
| C[C@@H]1O[C@@H](O[C@@H]2C[C@H](c3ccc4c(c3O)C(=O)C3=C(C4=O)[C@@]4(O)C(=O)C[C@](C)(O)C[C@@]4(O)C=C3)O[C@H](C)[C@H]2O)C[C@H](O)[C@@H]1O | 103% | 102% | 94.2% | 78.9% | 101% | 102% | 88.1% | 93.8% | 91.5% | – |
| COc1ccc(/C(C)=C(\c2ccc(OCCN3CCCCCC3)cc2)c2ccc(OC(=O)c3ccccc3)cc2)cc1 | 54.6% | 74.4% | 56.2% | 26.2% | 74.5% | 72.3% | 52.9% | 26.8% | 17.4% | 82.1% |
| C=CCn1c(SCC(=O)Nc2ccc(C(=O)/C=C/c3ccc(OC)cc3)cc2)nnc1-c1ccccc1 | 82.4% | 88.4% | 89.2% | 69.4% | 98% | 92.5% | 93.1% | 84.5% | 61.1% | – |
| CCOC(=O)N1CCN(S(=O)(=O)c2oc(-c3ccc(Cl)cc3)nc2C#N)CC1 | 83.8% | 101% | 92.6% | 81.5% | -27% (active) | 76.1% | 101% | 1.71% (active) | 5.33% (active) | – |
| COc1ccc(-c2cc(-c3cc(OC)c(OC)c(OC)c3)c(C#N)c(=O)n2CCCCCC(=O)NO)cc1 | 102% | 91.3% | 89.2% | 62.4% | 106% | 88.3% | 79.9% | 85.7% | 96.6% | 54% |
| COc1cc(/C=N/Nc2ccccc2F)cc(OC)c1OC | 90.2% | 87.4% | 97.1% | 68.8% | 157% | 81.3% | 50.8% | 75.2% | 83.9% | – |
| CC(C)c1ccc(NC(=O)Nc2ccc(NC(=O)c3ccccc3N)cc2)cc1 | 45.3% | 48.2% | 91.6% | 20.5% | 65.5% | 29.6% | 70.7% | 29% | 19.2% | – |
| Cc1cccc(-n2c(C)nc3ccc(N4CCCNC4=O)cc3c2=O)c1 | 106% | 99.5% | 98% | 88.7% | 104% | 111% | 99.8% | 106% | 110% | – |
| CCCCCCOC(=O)CC1=C(C)/C(=C/c2[nH]c(-c3ccc[nH]3)cc2OC)N=C1C | -49.5% (active) | -35% (active) | -63% (active) | -86.9% (active) | -24.9% (active) | -19.5% (active) | 0.637% (active) | -22.5% (active) | -30.3% (active) | -49.4% (active) |
| CCOC(=O)C1=C(C)N=C2SC=C(c3ccccc3)N2[C@H]1c1cn[nH]c1-c1ccc(Cl)cc1 | 65.6% | 72.3% | 48.8% | -33% (active) | 63.3% | 41.1% | -15.1% (active) | -19.8% (active) | -7.33% (active) | – |
| CC1CN=C(c2cccc(-c3ccc(-c4ccccc4)o3)c2)N1 (stereo not given) | -69.7% (active) | 37.2% | 32.2% | -0.664% (active) | 30.1% | -21.8% (active) | 5.69% (active) | -13.4% (active) | -16.5% (active) | – |
| CCNC(=O)Oc1ccc(/C(=C(/C)Cc2ccc(OC)cc2)c2ccc(OCCN3CCCC3)cc2)cc1 | 110% | 76.2% | 75.6% | 57.8% | 88.1% | 92.4% | 82.3% | 45.8% | 31.6% | – |
| COc1ccc(OC)c(Nc2nnc(-c3ccc(Cl)cc3)o2)c1 | 96.9% | 82.5% | 90.1% | 51.8% | 36% | 30.8% | 65.3% | 108% | 88.5% | – |
| Nc1c(C(=O)Nc2ccccn2)sc2nc3c(cc12)C(O)CCC3 (stereo not given) | 43.8% | 42.1% | 44.3% | 43.6% | 47.4% | 46.2% | 28.9% | 6.62% (active) | 34% | – |
